# The supplement of paper PMC4371806
# Whole data set: some 2,300 compounds, median “plate-normalized OD600 growth (mean of duplicates)” near 0.29, cut for the lowest 2% near 0.22. What follows is part of a selection rich in the lowest values, with near analogues and random picks from the rest.
# Tested on: Escherichia coli BW25113
# Test: plate-normalized OD600 growth (mean of duplicates) (OD600 (normalized)); higher = more growth (less inhibition)
# Details: 10 µM
# Experimental: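 E. coli BW25113 in LB (100 µl, 96-well, no shaking) was exposed to 10 µM of each compound from a ~30,000-member library and grown at 37°C for 24 h or 15°C for 48 h, in duplicate. Growth was read as OD600 and the duplicate ODs were normalized across screening plates to correct plate-to-plate variation. Hits were >3σ below the mean OD600 at 15°C and <2σ below the mean at 37°C.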
Structure (SMILES),"plate-normalized OD600 growth (temperature: 15°C, 48 h)","plate-normalized OD600 growth (temperature: 37°C, 24 h)"
CC1(C)OC(=O)N(CCCCCCN2C(=O)OC(C)(C)C2(C)O)C1(C)O (configuration not stated),0.197,0.652
CC(=O)C1C(=O)CC(C)(O)C(C(C)=O)C1c1ccc(Br)cc1 (configuration not stated),0.25,0.616
O=C(Nc1nc(-c2ccccc2)cs1)C1CC(O)CN1C(=O)Oc1ccccc1 (configuration not stated),0.263,0.648
N#C/C(=C\c1ccccc1Cl)c1nc2ccccc2[nH]1,0.26,0.624
Cc1cc(C)c2nc3s/c(=C\c4ccccc4C(F)(F)F)c(=O)n3c2c1,0.249,0.593
COc1ccc(/C=N/Nc2nnnn2-c2cccc3ccccc23)cc1OC,0.253,0.627
COc1ccc(CNCC2COc3ccccc3O2)cc1OC (configuration not stated),0.26,0.638
Cc1c(NC(=O)c2ccc(N)cc2)c(=O)n(-c2ccccc2)n1C,0.248,0.629
COc1ccc(/C(C)=N\NC2=NCCCN2)cc1,0.214,0.597
O=c1[nH]c(-c2cn[nH]c2-c2ccc(F)cc2)nc2sc3c(c12)CCCC3,0.237,0.637
CCN(CC)c1ccc(NC(=O)c2c(F)cccc2F)c(N(CC)CC)n1,0.235,0.602
NC(=O)C1CCN(CCC(=O)Nc2ccccc2)CC1,0.208,0.651
Cc1ccc(NC(=O)Nc2ccc(C)c(NC(=O)Nc3ccc(C)cc3)c2)cc1,0.242,0.578
C=CCn1c(Sc2ncc([N+](=O)[O-])s2)n[nH]c1=O,0.181,0.588
NC(N)=NC(N)=Nc1ccccc1C(F)(F)F,0.243,0.604
CCCCOc1cccc(NC(=O)CCSc2nccn2C)c1,0.25,0.643

Structure (SMILES),"plate-normalized OD600 growth (temperature: 15°C, 48 h)","plate-normalized OD600 growth (temperature: 37°C, 24 h)"
CCc1c(C)nc2[nH]nc(-c3ccccc3C)n2c1=O,0.245,0.626
O=C(Nc1ccccc1C(=O)NC1CCCCNC1=O)c1cccs1 (configuration not stated),0.253,0.638
Cc1cc(N2CCCC2)ccc1/C=N/n1cnnc1,0.259,0.687
CCC/C=N/NC(=O)c1ccc(N2CCCC2=O)cc1,0.26,0.647
O=C(NCc1csc(-c2cccs2)n1)C1=Cc2ccccc2OC1,0.243,0.593
O=C(O)CCCN1C(=O)C(=O)C(=C(O)c2ccccc2)C1c1ccc(Br)cc1 (configuration not stated),0.226,0.646
N/C(=N\OC(=O)c1ccno1)c1ccc(C(F)(F)F)cc1,0.253,0.612
CC(C)(C)n1ncc(N/N=C/c2ccc(Cl)cc2)c(Cl)c1=O,0.238,0.605
COC(=O)C1=NN(c2ccccc2Cl)C2(S1)c1ccccc1C(C)=NN2c1ccccc1 (configuration not stated),0.234,0.641
NC1=Nc2nc(Nc3ccccc3)sc2/C(=C/c2ccc(O)cc2)N1,0.248,0.628
Nc1[nH]c(=O)c(CO)c(N)c1S(=O)(=O)c1ccccc1,0.211,0.632
Cc1cc(=O)n2c(-c3ccc(Cl)cc3)csc2n1,0.239,0.607
Cc1ccc(C(=O)c2sc3nc(-c4cccs4)cc(C(F)(F)F)c3c2N)cc1,0.239,0.623
Cc1ccc(N(C)C(=S)Nc2ccc3nc[nH]c(=O)c3c2)cc1C,0.237,0.625
Cc1ccc(S(=O)(=O)N=C(Nc2ccc(O)c(Cl)c2)c2ccccc2)cc1,0.232,0.618
